According to PubChem BioAssay (Tox21):
Values joined by “and” are separate entries in the source; they are usually repeats but may differ in a detail not shown here. Equal values may be shown once. Records with an inconclusive call do not appear. Active and inactive are the calls of the source. Unless noted, calls come from the whole dose curve.

Tests used:
[1] = qHTS assay to identify small molecule antagonists of the vitamin D receptor (VDR) signaling pathway - cell viability counter screen (AID 743225; active = well fitted curve in the direction sought with a large enough effect in the repeat runs; an effect the other way counts as inactive or inconclusive; note: nearly all actives have a fitted effect of over 50% in size; note: potency is the fitted concentration of half-maximal effect); settings: VDR-bla HEK293T viability, CellTiter-Glo luminescence, 16 h; series mostly up to 61 µM
Summary of the method: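 Same-well multiplex: following 16 h treatment of HEK 293T cells carrying a UAS-driven beta-lactamase reporter with compound and agonist (3 nM final), and a 2 h FRET substrate step, CellTiter-Glo was added and luminescence read after 30 min.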

[2] = qHTS assay to identify small molecule agonists of the NFkB signaling pathway - cell viability counter screen (AID 1159515); settings: NFkB-bla ME-180 viability, CellTiter-Glo luminescence, 5 h; series mostly up to 61 µM; note: nearly all actives have a fitted effect of over 55% in size; note: potency is the fitted concentration of half-maximal effect
Summary of the method: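 Plate 2,000 NFkB-bla ME-180 cells/well; incubate overnight. Add compounds, 5 hr at 37 C. Add FRET substrate, 1.5 hr RT. Add CellTiter-Glo, 30 min RT; read luminescence.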

[3] = qHTS assay to identify small molecule agonists of the endoplasmic reticulum stress response signaling pathway - cell viability counter screen (AID 1159517); settings: ESRE-bla HeLa viability, CellTiter-Glo luminescence, 5 h; series mostly up to 61 µM; note: nearly all actives have a fitted effect of over 50% in size; note: potency is the fitted concentration of half-maximal effect
Summary of the method: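 Cytotoxicity of test compounds toward ESRE-bla HeLa cells was assessed after 5 hr exposure. The luminescent CellTiter-Glo signal was measured 30 min after reagent addition.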

[4] = qHTS assay to identify small molecule antagonists of the retinoid-related orphan receptor gamma (ROR-gamma) signaling pathway - cell viability counter screen (AID 1159520; active = well fitted curve in the direction sought with a large enough effect in the repeat runs; an effect the other way counts as inactive or inconclusive; note: nearly all actives have a fitted effect of over 50% in size; note: potency is the fitted concentration of half-maximal effect); settings: Tet-on RORgamma CHO cells viability, ATP luminescence, 16 h; series mostly up to 92.4 µM
Summary of the method: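 Tet-on ROR gamma CHO cells (1,000/well) were plated 4 hr, given compounds in DMSO for 2 hr at 37 C, then induced with 1 uM final doxycycline for 16 hr. Viability was read as ATP by CellTiter-Glo luminescence after 30 min.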

[5] = qHTS assay to identify small molecule agonists of the AP-1 signaling pathway - cell viability counter screen (AID 1159525); settings: ME-180 AP-1-bla cells viability, ATP luminescence, 5 h; series mostly up to 76.8 µM; note: nearly all actives have a fitted effect of over 55% in size; note: potency is the fitted concentration of half-maximal effect
Summary of the method: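 Each titration point was normalised to DMSO and tetra n-octyl ammonium bromide controls. The read was Cell Titer Glo luminescence after 30 min at RT, following 5 h compound exposure of ME-180 AP-1-bla cells at 37 °C.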

[6] = qHTS assay to identify small molecule agonists of the RXR signaling pathway - cell viability counter screen (AID 1159529; active = well fitted curve in the direction sought with a large enough effect in the repeat runs; an effect the other way counts as inactive or inconclusive; note: nearly all actives have a fitted effect of over 50% in size; note: potency is the fitted concentration of half-maximal effect); settings: RXR-alpha-bla HEK293T viability, CellTiter-Glo, 16 h; series mostly up to 76.8 µM
Summary of the method: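 Counter screen: CellTiter-Glo luminescence. Cells: RXR-alpha-UAS-bla HEK 293T. Medium: 2% charcoal-stripped FBS. Treatment: 16 h, 37 C. Reagent incubation: 30 min, RT.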

[7] = biological target: Nuclear receptor ROR-gamma (Homo sapiens) (UniProt P51449); assay: qHTS assay to identify small molecule antagonists of the retinoid-related orphan receptor gamma (ROR-gamma) signaling pathway (AID 1159521; active = well fitted curve in the direction sought with a large enough effect in the repeat runs; an effect the other way counts as inactive or inconclusive; note: nearly all actives have a fitted effect of over 50% in size; note: potency is the fitted concentration of half-maximal effect); settings: Tet-on RORgamma CHO cells, RORE-luciferase, 16 h; series mostly up to 92.4 µM
Summary of the method: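 Inducible-expression reporter assay: doxycycline (1 uM final) switched on RORγ in CHO cells bearing a ROR response element-luciferase construct, with test compounds present from 2 h beforehand. Decreased luminescence after 16 h defined antagonist activity.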

[8] = biological target: Retinoic acid receptor RXR-alpha (Homo sapiens) (UniProt P19793); assay: qHTS assay to identify small molecule agonists of the RXR signaling pathway (AID 1159527); settings: HEK293T RXRa-UAS-bla, beta-lactamase ratio, 16 h; series mostly up to 76.8 µM; note: nearly all actives have a fitted effect of over 35% in size
Summary of the method: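 Compounds in DMSO were added to RXR-alpha-UAS-bla HEK 293T cells kept in 2% charcoal-stripped serum, and incubated 16 hr at 37 C with 5% CO2. Reporter signal came from a 2 hr B/G FRET substrate step.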

[9] = qHTS assay to identify small molecule agonists of the AP-1 signaling pathway (AID 1159526); settings: ME-180 (cervical carcinoma) AP-1-bla reporter, beta-lactamase FRET ratio, 5 h; series mostly up to 76.8 µM

Measured: Potency

Chain of Retinoic acid receptor RXR-alpha (Homo sapiens) (P19793 whole entry, looked up): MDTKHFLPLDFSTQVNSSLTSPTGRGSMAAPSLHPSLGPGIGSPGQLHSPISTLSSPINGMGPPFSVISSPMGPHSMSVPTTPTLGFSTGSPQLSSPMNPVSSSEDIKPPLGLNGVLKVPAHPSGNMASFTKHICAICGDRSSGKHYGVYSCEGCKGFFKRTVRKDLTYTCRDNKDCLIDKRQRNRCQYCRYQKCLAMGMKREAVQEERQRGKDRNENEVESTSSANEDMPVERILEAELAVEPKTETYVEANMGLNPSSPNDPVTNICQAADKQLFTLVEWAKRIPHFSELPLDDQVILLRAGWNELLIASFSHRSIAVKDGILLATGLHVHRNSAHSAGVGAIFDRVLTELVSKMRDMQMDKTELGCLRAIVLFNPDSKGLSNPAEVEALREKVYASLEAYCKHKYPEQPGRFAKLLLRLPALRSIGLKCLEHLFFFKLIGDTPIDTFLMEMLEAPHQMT

CC(C)[C@H](C(=O)O[C@H](C#N)c1cccc(Oc2ccccc2)c1)c1ccc(Cl)cc1
not listed: [7] | [8] | [9]
inactive: all other assays above

CCCCCCCCc1ccc(O)cc1
active: [2] 49.3 µM | [3] 49.3 µM | [4] 61.5 µM | [5] 22 µM
inactive: [7]

CC(C)(O)c1cnn2c(-c3ccc(F)c(-c4c(F)cccc4C#N)c3)cnc2n1
active: [7] 61.1 µM
inactive: [2] | [3] | [5]

C=CCC1=C(C)C(OC(=O)C2C(C=C(C)C)C2(C)C)CC1=O (configuration not stated)
active: [2] 58.3 µM | [3] 36.8 µM | [4] 61.1 µM | [7] 32.5 µM | [6] 58.3 µM

CCOc1cc(C(C)(C)C)ccc1C1COC(c2c(F)cccc2F)=N1 (configuration not stated)
active: [7] 33.1 µM | [6] 14.9 µM
inactive: [2] | [3] | [5]

CN(C)C(=S)S
inactive: [1] | [3]
active: [2] 15.5 µM | [4] 6.11 µM | [5] 38.9 µM | [6] 1.22 µM and 43.6 µM

C[C@@H]1CC[C@@]2(OC1)O[C@H]1[C@@H](O)[C@H]3[C@@H]4CC[C@H]5C[C@@H](O[C@@H]6O[C@H](CO)[C@H](O[C@@H]7O[C@H](CO)[C@@H](O)[C@H](O[C@@H]8OC[C@@H](O)[C@H](O)[C@H]8O)[C@H]7O[C@@H]7O[C@H](CO)[C@@H](O)[C@H](O[C@@H]8O[C@H](CO)[C@@H](O)[C@H](O)[C@H]8O)[C@H]7O)[C@H](O)[C@H]6O)[C@H](O)C[C@]5(C)[C@H]4CC[C@]3(C)[C@H]1[C@@H]2C
active: [1] 5.2 µM | [2] 9.25 µM | [3] 7.34 µM | [4] 10.3 µM | [5] 11.6 µM | [6] 4.13 µM

CC1CCC(C(C)C)C(OC(=O)c2ccccc2N)C1 (configuration not stated)
active: [1] 38.4 µM | [2] 34.2 µM | [3] 43 µM | [4] 53.7 µM | [5] 38.4 µM | [6] 17.1 µM

CCCOCC(=Nc1ccc(Cl)cc1C(F)(F)F)n1ccnc1
active: [1] 12.3 µM | [2] 30.9 µM | [3] 34.6 µM | [4] 61.1 µM
inactive: [8]

[Hg+2].[I-].[I-]
active: [1] 5.49 µM | [2] 7.76 µM | [3] 49 µM | [4] 2.17 µM | [6] 3.89 µM

CCOC(=O)CC(=O)CCl
active: [7] 48.6 µM
not listed: [4] | [8]
inactive: all other assays above

Oc1c(Cl)c(Cl)cc(Cl)c1Cl
inactive: [2] | [3] | [5] | [9]
active: [7] 23.7 µM | [6] 7.55 µM

CCCCOCN(C(=O)CCl)c1c(CC)cccc1CC
inactive: [1] | [2] | [3] | [4] | [5]

COC(=O)N(C(=O)N1CO[C@@]2(C(=O)OC)Cc3cc(Cl)ccc3C2=N1)c1ccc(OC(F)(F)F)cc1
inactive: [2] | [3] | [4] | [5] | [6]

c1ccc2cc3c(cc2c1)-c1cccc2cccc-3c12
not listed: [7] | [8] | [9]
inactive: all other assays above

CCC[CH2][Sn]([CH2]CCC)([CH2]CCC)[O]C(=O)c1ccccc1
active: [1] 1.95 µM | [2] 0.436 µM | [3] 4.9 µM | [4] 0.686 µM | [5] 1.23 µM | [6] 1.23 µM

C[C@]12CC[C@@H]3c4ccc(OC(=O)N(CCCl)CCCl)cc4CC[C@H]3[C@@H]1CC[C@@H]2O
not listed: [7] | [9]
inactive: all other assays above

Nc1ccccc1C(=O)OC/C=C/c1ccccc1
active: [1] 49.1 µM
inactive: [2] | [3] | [4] | [7]

CC1(C)C(/C=C(\Cl)C(F)(F)F)C1C(=O)OC(C#N)c1cccc(Oc2ccccc2)c1 (configuration not stated)
not listed: [1] | [7] | [8]
inactive: all other assays above

CCCCCCCCCCCCCC[P+](CCCCCC)(CCCCCC)CCCCCC (tested in a mixture with another compound)
active: [1] 2.75 µM | [2] 17.4 µM | [3] 17.4 µM | [4] 15.4 µM | [5] 21.9 µM | [6] 9.77 µM

Oc1ccc2ccc3cccc4ccc1c2c34
inactive: [2] | [3] | [7] | [5]
active: [6] 49 µM

CCCN(CCC)c1c([N+](=O)[O-])cc(S(N)(=O)=O)cc1[N+](=O)[O-]
active: [1] 11.7 µM | [2] 52.2 µM | [3] 52.2 µM | [4] 54.5 µM | [5] 43.6 µM | [6] 43.6 µM

O=[N+]([O-])c1cc(C(F)(F)F)c(Cl)c([N+](=O)[O-])c1Cl
active: [1] 21.9 µM | [2] 54.9 µM | [3] 12.3 µM | [4] 27.3 µM | [7] 6.11 µM | [6] 17.4 µM

CN(C)C1CSSSC1
not listed: [7] | [8]
inactive: all other assays above

COP(=S)(OC)Oc1cc(Cl)c(Br)cc1Cl
active: [7] 68.6 µM
inactive: [1] | [2] | [3] | [5] | [9]

[CH3][Hg][Cl]
active: [2] 10.9 µM | [3] 21.8 µM | [4] 4.31 µM | [7] 3.05 µM | [6] 6.15 µM

O=c1oc2ccccc2c(O)c1Cc1c(O)c2ccccc2oc1=O
inactive: [2] | [3] | [5] | [8]
active: [7] 7.5 µM
